The record followed here is PubChem BioAssay (Tox21).

Values joined by “and” are separate entries in the source; they are usually repeats but may differ in a detail not shown here. Equal values may be shown once. Records with an inconclusive call do not appear. Active and inactive are the calls of the source. Calls come from the whole dose curve; as a rule, active = well fitted curve in the direction sought with a large enough effect in the repeat runs; inconclusive = weak or mixed curves; inactive = no such curve, though single readings can be large; an effect the other way counts as inactive or inconclusive.

A short description of test [1]: A CellTox Green Cytotoxicity Assay to monitor cytotoxicity in HEK293 cells - 32 hour (AID 1224881). Note: nearly all actives have a fitted effect of over 40% in size. Note: potency is the fitted concentration of half-maximal effect. In short, it runs like this:
(§1)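 Read-out: fluorescence of a cell-impermeant cyanine dye staining DNA of dead cells, proportional to cytotoxicity. HEK293, 600 cells/well with reagent, compound (23 nL DMSO) added after 5 h; reads at 0, 8, 16, 24, 32, 40 h.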

Test [2] is described as follows: A CellTox Green Cytotoxicity Assay to monitor cytotoxicity in HepG2 cells - 0 hour (AID 1224882). Note: nearly all actives have a fitted effect of over 35% in size. Note: potency is the fitted concentration of half-maximal effect. The procedure, abridged:
(§2)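 HepG2, 600 cells/well premixed w/ CellTox Green; 5 h settle, 37 C/5% CO2; pintool cpd add (DMSO); 37 C, 40 h; fluorescence read at 0, 8, 16, 24, 32, 40 h.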

Test [3] can be described thus: A CellTox Green Cytotoxicity Assay to monitor cytotoxicity in HepG2 cells - 32 hour (AID 1224883). Note: nearly all actives have a fitted effect of over 50% in size. Note: potency is the fitted concentration of half-maximal effect. In short, it runs like this: as §2
A short description of test [4]: A CellTox Green Cytotoxicity Assay to monitor cytotoxicity in HEK293 cells - 8 hour (AID 1224884). Note: nearly all actives have a fitted effect of over 35% in size. Note: potency is the fitted concentration of half-maximal effect. The procedure, abridged:
as §1

A short description of test [5]: qHTS RealTime-Glo MT Cell Viability Assay in HepG2 cells - 16 hour (AID 1224885). Note: nearly all actives have a fitted effect of over 50% in size. The procedure, abridged: (§3)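 Cells + NanoLuc/prosubstrate dispensed (600 cells/well) → 5 h at 37 C/5% CO2 → compounds in DMSO transferred → 40 h incubation at 37 C, luminescence read at 0, 8, 16, 24, 32, 40 h.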
A short description of test [6]: qHTS RealTime-Glo MT Cell Viability Assay in HEK293 cells - 24 hour (AID 1224886). Note: nearly all actives have a fitted effect of over 50% in size. Note: potency is the fitted concentration of half-maximal effect. The procedure, abridged: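 Tox21 10K qHTS, HEK293, 600 cells/well, RealTime-Glo reagent co-dispensed with cells; 5 h preincubation, compound by pintool, 37 C, luminescence at 0–40 h.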
Test [7] can be described thus: qHTS RealTime-Glo MT Cell Viability Assay in HEK293 cells - 8 hour (AID 1224887). Note: top concentration of the series differs between compounds; nearly all actives have a fitted effect of over 50% in size. The procedure, abridged:
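Luminescence readout at each listed time point; HEK293, 600 cells/well, RealTime-Glo MT reagent added with cells; compounds pinned (23 nL in DMSO) after 5 h at 37 C; continuous culture at 37 C.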

Test [8] in a line: A CellTox Green Cytotoxicity Assay to monitor cytotoxicity in HEK293 cells - 16 hour (AID 1224888). Note: nearly all actives have a fitted effect of over 35% in size. Note: potency is the fitted concentration of half-maximal effect. The procedure, abridged: as §1
A short description of test [9]: A CellTox Green Cytotoxicity Assay to monitor cytotoxicity in HepG2 cells - 8 hour (AID 1224890). Note: nearly all actives have a fitted effect of over 45% in size. Note: potency is the fitted concentration of half-maximal effect. The procedure, abridged: as §2
A short description of test [10]: qHTS RealTime-Glo MT Cell Viability Assay in HepG2 cells - 0 hour (AID 1224889). Note: nearly all actives have a fitted effect of over 50% in size. In short, it runs like this: as §3

Take `C1CCC(SSC2CCCCC2)CC1`: the Potency entry in [1], in test [2], in test [3], in test [4], in test [5] and in test [6] was “inactive” each time. The Potency result in test [7], in [8] and in test [9] was “inactive” throughout.
With `Cc1c(N)cccc1C(F)(F)F`, the Potency entry in test [1], in test [2], in test [3], in [4], in [5] and in test [6] was “inactive” throughout. The Potency result in test [7], in test [8], in [10] and in test [9] was “inactive” throughout.
Regarding `CN(C)Cc1ccccc1O`, the Potency entry in test [1], in test [2], in [3], in test [4], in test [5] and in test [6] was “inactive” in each case. The Potency result in [7], in test [8] and in test [9] was “inactive” in each case.
With `CCC(CC)(CC(=O)Nc1cccc(/C=C/c2nc(C3CCC3)cs2)c1)C(=O)O`, the Potency entry in [1], in test [2], in [3], in [4], in test [5] and in test [6] was “inactive” throughout. In addition, the Potency result in test [7], in test [8], in [10] and in test [9] was “inactive” in each case.
With `CC(C)(C)C1CCC(=O)CC1`, the Potency entry in [1], in test [2], in [3], in test [4], in test [5] and in test [6] was “inactive” each time. Further, the Potency entry in test [7], in test [8] and in test [9] was “inactive” throughout.
On to `Cc1c(C)c2c(c(C)c1OC(=O)c1cccnc1)CC[C@@](C)(CCC[C@H](C)CCC[C@H](C)CCCC(C)C)O2`, for which the Potency result in test [1], in [2], in test [3], in test [4], in test [5] and in [6] was “inactive” in each case. For the same molecule, the Potency result in test [7], in test [8] and in test [9] was “inactive” throughout.
As to `CCCCCC/C=C\CCCCCCCC(=O)O`, the Potency entry in test [1], in test [2], in test [3], in [4], in test [5] and in [6] was “inactive” throughout. For the same molecule, the Potency entry in test [7], in [8], in [10] and in test [9] was “inactive” throughout.
Turning to `Cc1nc(-c2ccc(Cl)cc2)oc1COC(C)(C)C(=O)O`, the Potency entry in test [1], in test [2], in [3], in test [4], in test [5] and in test [6] was “inactive” in each case. Further, the Potency result in test [7], in [10] and in test [9] was “inactive” throughout.
In the case of `CCO[Si](OCC)(OCC)OCC`, the Potency entry in [1], in [2], in [3], in test [4], in test [5] and in test [6] was “inactive” throughout. The Potency entry in test [7], in test [8], in test [10] and in test [9] was “inactive” throughout.
Turning to `CCCCCCOC(=O)C(C)CC` (configuration not stated), the Potency result in [1], in test [2], in [3], in test [4], in test [5] and in test [6] was “inactive” in each case. Also, the Potency entry in test [7], in test [8], in [10] and in [9] was “inactive” throughout.
Consider `O=S(=O)(O)c1ccc(Nc2nc(Nc3ccc(/C=C/c4ccc(Nc5nc(Nc6ccc(S(=O)(=O)O)cc6)nc(N(CCO)CCO)n5)cc4S(=O)(=O)O)c(S(=O)(=O)O)c3)nc(N(CCO)CCO)n2)cc1`, for which the Potency result in [1], in test [2], in test [3], in [4], in test [5] and in test [6] was “inactive” throughout. The Potency entry in test [7], in test [8] and in test [9] was “inactive” each time.
Regarding `C=CC(C)(CCC=C(C)C)OC=O` (configuration not stated), the Potency result in test [1], in test [2], in test [3], in [4], in test [5] and in test [6] was “inactive” each time. For the same molecule, the Potency result in test [7], in test [8] and in test [9] was “inactive” throughout.
Turning to `Cc1c(C)c([N+](=O)[O-])c(C(C)(C)C)c([N+](=O)[O-])c1C`, the Potency result in test [1], in test [2], in [3], in [4], in [5] and in [6] was “inactive” in each case. The Potency result in test [7], in test [10] and in test [9] was “inactive” each time.
Consider `O=C1CCCCCCCCCCCCCCCO1`, for which the Potency in [1] is 24.5 µM (active); in [2], 38.9 µM (active); in test [3], 43.6 µM (active); in [4] it was 43.6 µM (active); in [8] it was 24.5 µM (active); in test [9], 43.6 µM (active). Further, the Potency entry in [5], in test [6] and in [7] was “inactive” each time.
Take `CCCCOC(=O)CO`: the Potency entry in [1], in test [2], in test [3], in [4], in test [5] and in test [6] was “inactive” in each case. For the same molecule, the Potency entry in test [7], in test [8] and in [9] was “inactive” throughout.
For `Cc1c2ccccc2c(C)c2c1ccc1ccccc12`, the Potency in test [1] is 43.6 µM (active); in test [6], 43.2 µM (active) and 21.9 µM (active). In addition, the Potency entry in [2], in test [3], in test [4], in test [5], in [10] and in test [9] was “inactive” in each case.
In the case of `O=C1CCc2cc(OCCCCc3nnnn3C3CCCCC3)ccc2N1`, the Potency result in test [1], in test [2], in test [3], in [4], in [5] and in [7] was “inactive” in each case. Also, the Potency entry in [8], in test [10] and in test [9] was “inactive” each time.
Regarding `[Cu+]`, the Potency entry in test [1], in test [2], in test [3], in test [4], in test [5] and in test [7] was “inactive” each time. The Potency entry in [8], in test [10] and in test [9] was “inactive” throughout.
On to `O=C(Nc1ccc2c(O)c(N=Nc3ccc(N=Nc4ccc(S(=O)(=O)O)cc4)cc3)c(S(=O)(=O)O)cc2c1)c1ccccc1`, for which the Potency entry in [1], in [2], in test [3], in test [4], in test [6] and in test [7] was “inactive” throughout. Further, the Potency result in test [8] and in test [9] was “inactive” throughout.
In the case of `CCCCCCCCCCCCOC(=O)c1ccc(O)cc1`, the Potency entry in [1], in [2], in test [3], in test [4], in test [5] and in test [10] was “inactive” throughout. Further, the Potency entry in test [9] is “inactive”.
Take `Cc1ccc(N/N=c2\c(=O)cc/c(=N\Nc3ccc(S(=O)(=O)O)cc3)c2=O)c(C)c1`: the Potency entry in test [1], in test [2], in [3], in test [4], in test [5] and in test [6] was “inactive” throughout. The Potency entry in test [7] and in test [9] was “inactive” throughout.
`CC1(C)CCC[C@]2(C)[C@H]3CC(=O)O[C@]3(C)CC[C@@H]12`: in test [1], the Potency was 49 µM (active). Also, the Potency entry in test [2], in test [3], in [4], in [5], in test [6] and in test [7] was “inactive” throughout. For the same molecule, the Potency result in [9] is “inactive”.
